# An excerpt weighted towards active compounds, which were near 0.72% of everything screened.
# CtBP-E1A blk: qHTS Assay for Inhibitors of the CtBP/E1A Interaction; AlphaScreen GST-E1A/His-CtBP binding, 1536-well; stronger effect = lower value; 340,000 tested, 0.49% active; activity change, % (test concentration not listed); in the data active = activity change below about -65%; inconclusive = mostly about -30% to -63%
#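 In 5 uL wells, 23 nL compound meets equimolar GST-E1A and His-CtBP (5X stock 125 nM each) for 2 h, 37 °C. Beads (5X, 50 ug/mL) then 1 h, 37 °C, dark.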
# PI4K2A block: qHTS for small molecular inhibitors of PI4K2A. AID 1346378, 2018. activity change, negative = inhibition, % at 76.9 µM. 420,000 tested, 0.13% active. purified PI4K2A, ADP-Glo luminescence, 1 h; stronger effect = lower value. Phosphatidylinositol 4-kinase type 2-alpha (Homo sapiens), Q9BTU6; in the data active = activity change below about -50%; inconclusive = mostly about -30% to -49%;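 also: -100% = wells without enzyme as full effect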
# Target sequence (Q9BTU6 whole entry, looked up): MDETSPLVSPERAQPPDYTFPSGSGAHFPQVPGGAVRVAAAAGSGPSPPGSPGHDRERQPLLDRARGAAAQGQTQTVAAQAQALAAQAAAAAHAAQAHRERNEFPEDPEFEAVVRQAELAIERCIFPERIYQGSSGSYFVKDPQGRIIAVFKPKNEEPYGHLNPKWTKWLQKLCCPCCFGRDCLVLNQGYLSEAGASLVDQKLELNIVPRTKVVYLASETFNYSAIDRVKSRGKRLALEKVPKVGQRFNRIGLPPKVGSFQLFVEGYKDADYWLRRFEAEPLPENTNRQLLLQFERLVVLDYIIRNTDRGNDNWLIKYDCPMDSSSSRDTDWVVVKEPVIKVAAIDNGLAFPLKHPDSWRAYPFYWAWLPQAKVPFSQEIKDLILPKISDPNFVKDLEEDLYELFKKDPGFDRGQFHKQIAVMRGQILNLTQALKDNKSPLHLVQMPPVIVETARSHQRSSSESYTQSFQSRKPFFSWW
#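 PI4K2A activity was measured by ADP-Glo luminescence: enzyme (4 ug/mL stock) and phosphatidylinositol (1.2 mM stock) in Tris pH 7.5/MgCl2/EGTA/Triton X-100 buffer were reacted with ATP (300 microM stock) for one hour at ambient temperature.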
# RGS4 inhibitor: Inhibitors of Regulator of G Protein Signaling (RGS) 4: qHTS. Regulator of G-protein signaling 4 (Homo sapiens), P49798. Transcreener GDP fluorescence polarization, RGS4-accelerated GTP hydrolysis. Potency, µM (top dose mostly 114 µM), for inactives: at the highest dose activity change, negative = inhibition, hits mostly inhibitors. 390,000 tested, 0.039% active. AID 504845, 2011; also: potency is read from the fitted curve at half-maximal effect; nearly all actives have a fitted effect of over 75% in size
#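 MLSMR compounds (23 nl, pin-transferred) preincubated 10 min at room temperature with a 500nM (2x) first reagent, then RGS4 at 900nM (2x) plus Transcreener GDP mix added; fluorescence polarization (620/688 nm) read before and after 90 min at 30 °C.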
# Six1-Eya2 blk: qHTS Assay for Inhibitors of the Six1/Eya2 Interaction; AlphaScreen GST-Six1/His-Eya2 binding, biochemical; stronger effect = lower value; activity change, % (concentration not given with the values); 360,000 tested, 0.56% active; Homeobox protein SIX1 (Homo sapiens) + Protein phosphatase EYA2 (Homo sapiens), …; AID 651725, 2012; in the data active = activity change below about -65%; inconclusive = mostly about -30% to -63%
#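 Compounds are tested against tagged Six1 and Eya2 proteins bridged by glutathione donor and nickel acceptor beads; after a one-hour incubation at 37 °C without light, AlphaScreen emission is recorded.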
# Eya2 phos inh: qHTS Assay for Inhibitors of the Phosphatase Activity of Eya2 | AID 488837, 2010 | Protein phosphatase EYA2 (Homo sapiens), O00167 | recombinant Eya2, OMFP fluorescence dephosphorylation (OMFP is methylfluorescein phosphate) | Potency, µM (doses to about 76.9 µM), inactives show at the highest dose activity, negative = inhibition, usual class: inhibitors | 330,000 tested, 0.006% active; also: potency is read from the fitted curve at half-maximal effect
#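 Eya2 protein (added as 0.2 uM solution) was preincubated with compound for 10 min at ambient temperature in 50 mM HEPES pH 7.5, 50 mM NaCl, 5 uM MgCl2, 0.05% BSA, 1 mM DTT. OMFP (added at 50 uM) then reacted 10 min; fluorescence read at 485/525 nm.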
# USP2a block: qHTS Assay for Inhibitors of Ubiquitin-specific Protease USP2a Using CHOP2 as the Reporter; AID 463254, 2010; 330,000 tested, 0.01% active; Ubiquitin carboxyl-terminal hydrolase 2 (Homo sapiens), O75604; USP2 core, Ub-CHOP2 coupled fluorogenic reporter, 485/531; Potency, µM (doses to about 38.3 µM), without a hit: at the top dose activity change, negative = inhibition, hits mostly inhibitors;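 also: potency is read from the fitted curve at half-maximal effect; plate controls were DMSO wells for no effect and full inhibition by NEM control for full effect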
#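 Cell-free coupled assay: 10nM USP2 core preincubated 30min RT with compound in Tris-HCl pH 8.0/CaCl2/CHAPS buffer, then 25nM Ub-CHOP2 and 25nM reporter substrate; fluorescence (Ex 485/Em 531) read after 60min RT, normalized to NEM inhibition, concentration-response curves fitted.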
# An asterisk follows results filed as active; i = inactive; ? = inconclusive; · = no result shown. Unless noted, calls follow the shape of the dose curve; as a rule, active = well fitted curve in the direction sought with a large enough effect; inconclusive = small, poorly fitted or top-dose-only effect, or another doubt; inactive = no such curve, though single readings can be large; an effect the other way counts as inactive or inconclusive. Unless noted, % is scaled to controls: 0 for no effect and ±100 for the full control effect.
SMILES,CtBP-E1A blk,PI4K2A block,RGS4 inhibitor,Six1-Eya2 blk,Eya2 phos inh,USP2a block
COCc1cc(C)nc(OCC(=O)N/N=C/c2ccccc2O)c1C#N,-84*,-2,-15%,-91*,2%,1%
O=C(N/N=C/c1cn(Cc2cccc(F)c2)c2ccccc12)c1cc(O)cc(O)c1,-72*,-22,4%,-75*,-3%,1%
O=C(N/N=C/c1ccc(-c2ccccc2[N+](=O)[O-])o1)c1cncc(Br)c1,-66*,0,?,-78*,-1%,3%
O=C(N/N=C/c1cc([N+](=O)[O-])ccc1O)c1ccncc1,·,3,7%,-90*,-10%,-11%
O=C(CS(=O)(=O)c1cccc2nsnc12)Nc1cc(F)ccc1F,·,4,5%,·,·,·
O=C(O)C1CC=CC2CCN(C3CC3)C(=O)C21 (stereo unspecified),·,·,19%,·,·,·
CCCCCCCCCCCCCCCC(=O)NCC(COP(=O)([O-])OCC[N+](C)(C)C)OCC (stereo unspecified),·,4,21µM*,·,-3%,·
Cc1coc2c1c(C)cc1oc(=O)c(Cc3ccccc3)c(C)c12,7,-84*,14%,3,-3%,-2%
CCc1ccc(CNc2nc3nc(C)c(Cc4ccccc4)c(=O)n3[nH]2)cc1,·,3,2%,·,·,·
O=C(CSc1nccc(=O)[nH]1)c1c[nH]c2ccccc12,-1,-4,21%,1,11%,-2%
Cc1ccc(C(=O)NC(=S)c2c(C)cc3ccccn23)cc1,-22,-2,·,-76*,·,·
O=C(COC(=O)/C=C/c1ccc(Cl)cc1Cl)Nc1cccc(S(=O)(=O)NC2=NCCC2)c1,-17,-4,·,-18,·,·
NC(=S)N=Nc1c(O)[nH]c2cc(F)c(F)cc12,-71*,-3,-29%,-65*,-1%,-1%
O=C1C(=Cc2cccc(Cl)c2)CCc2ccccc21,6,-13,·,2,·,·
NC(=S)NN=Cc1nccc2ccccc12,-94*,-24,-43%,-81*,·,·
Nc1ccc(-c2nc3ccc(C(=O)O)cc3s2)cc1,-11,-26,-20%,-11,-5%,4%
Cc1ccc(-c2nc(CN(Cc3c(C)nn(C)c3C)C(C)C)c(C)o2)o1,-6,5,2%,-90*,4%,-2%
CC(C)C[C@H](NC(=O)N1CCCCCC1)C(=O)N[C@H](Cc1cn(C)c2ccccc12)C(=O)N[C@H](Cc1ccccn1)C(=O)O,·,·,i,·,·,·
